High-throughput results deposited in PubChem by National Center for Advancing Translational Sciences (NCATS).
Only some compounds are listed: those with a hit (about 5.7% of all), similar ones and a draw of the others.
BAZ2B inh – qHTS Assay for Inhibitors of BAZ2B; AlphaScreen BAZ2B-H3K14Ac peptide displacement; Potency, µM (doses to about 114 µM), without a hit: at the top dose activity change, negative = inhibition, usual class: inhibitors; hit rate 4.4% among 360,000; AID 504333, 2011; further: potency means the concentration at half of the fitted maximal effect; on the % scale 0 is the no-effect control and ±100 the full control effect; nearly all actives have a fitted effect of over 60% in size
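Inhibition is scored as reduced AlphaScreen emission. The BAZ2B/b-H3(5-23)K14Ac complex (50 nM each) in PBS pH 7.4, 0.01% Tween-20 meets compound (up to 110 uM) for 30 min at RT before bead addition.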
HP1b binding inh – HTS for Inhibitors of HP1-beta Chromodomain Interactions with Methylated Histone Tails | Potency, µM (highest dose often 114 µM), inactives show at the highest dose activity change, negative = inhibition, most hits filed as inhibitors | Chromobox protein homolog 1 (Homo sapiens), P83916 | hit rate 0.56% among 390,000 | AID 540317, 2011 | AlphaScreen HP1-beta / biotin-H3K9me3 peptide binding; further: potency means the concentration at half of the fitted maximal effect; nearly all actives have a fitted effect of over 70% in size
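AlphaScreen: HP1-beta (50 nM) preformed 30 min with biotin-H3(1-18)K9me3 peptide (50 nM) in PBS pH 7.4, 0.01% Tween-20. Compound added for 30 min at RT, then streptavidin donor/nickel chelate acceptor beads (10 ug/mL) for 30 min.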
JMJD2A Tudor inh – qHTS Assay for Inhibitors of JMJD2A-Tudor Domain. AlphaScreen JMJD2A-Tudor / H3K4me3 peptide binding. hit rate 4.4% among 390,000. Lysine-specific demethylase 4A (Homo sapiens), O75164. Potency, µM (series often up to 114 µM), for the others: top-dose activity change, negative = inhibition, hits mostly inhibitors; further: potency means the concentration at half of the fitted maximal effect; on the % scale 0 is the no-effect control and ±100 the full control effect; nearly all actives have a fitted effect of over 50% in size
JMJD2E inh – qHTS Assay for Inhibitors of Human Jumonji Domain Containing 2E (JMJD2E); JMJD2E catalytic domain, FDH-coupled NADH fluorescence (FDH is formaldehyde dehydrogenase); Potency, µM (series often up to 57.1 µM), for inactives: top-dose activity change, negative = inhibition, hits mostly inhibitors; hit rate 1.6% among 230,000; AID 2147, 2009; active means well fitted inhibition curve with a large enough effect, not every such curve was filed as active; inconclusive means small, poorly fitted or top-dose-only effect, or another doubt; inactive means no such curve, though single readings can be large or run the other way;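 further: potency means the concentration at half of the fitted maximal effect; 0% = wells with enzyme and -100% = buffer wells without enzyme; nearly all actives have a fitted effect of over 50% in size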
Target sequence (B2RXH2 1-337 limits assumed): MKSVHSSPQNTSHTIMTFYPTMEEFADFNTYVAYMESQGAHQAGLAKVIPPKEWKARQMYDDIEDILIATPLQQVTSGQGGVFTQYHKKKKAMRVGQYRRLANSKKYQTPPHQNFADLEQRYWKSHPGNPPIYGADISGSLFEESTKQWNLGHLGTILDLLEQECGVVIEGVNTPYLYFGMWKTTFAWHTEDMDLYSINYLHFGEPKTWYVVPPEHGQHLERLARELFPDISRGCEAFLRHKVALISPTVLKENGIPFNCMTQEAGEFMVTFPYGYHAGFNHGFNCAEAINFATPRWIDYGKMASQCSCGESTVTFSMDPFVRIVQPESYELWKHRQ
L3MBTL1 block – qHTS Assay for the Inhibitors of L3MBTL1 | AlphaScreen L3MBTL1–H3K9me1 peptide binding | Potency, µM (top dose mostly 57.1 µM), for the others: at the highest dose activity, negative = inhibition, actives largely listed as inhibitors | hit rate 0.66% among 230,000 | AID 485360, 2010; further: potency means the concentration at half of the fitted maximal effect; on the % scale 0 is the no-effect control and ±100 the full control effect; nearly all actives have a fitted effect of over 60% in size
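AlphaScreen proximity signal between nickel-chelate acceptor and streptavidin donor beads (final 10 ug/mL) reports binding of 50 nM L3MBTL1 to 75 nM biotin-H3 K9me1 peptide; complex incubated with compounds 30 min at room temperature; cefsulodin titration as control.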
PI5P4K alpha inh – qHTS for Inhibitors of phosphatidylinositol 5-phosphate 4-kinase (PI5P4K). PI5P4Kalpha enzyme, ADP-Glo luminescence, 60 min; active compounds read low. AID 652105, 2013. max response, %. hit rate 1.2% among 330,000. Phosphatidylinositol 5-phosphate 4-kinase type-2 alpha (Homo sapiens), P48426; active means max response of -50% or lower; inconclusive means between -30% and -50%; inactive means -30% or higher; further: value at the top dose of about 77 µM; on the % scale 0 is the no-effect control and ±100 the full control effect
Target sequence (P48426 whole entry, looked up): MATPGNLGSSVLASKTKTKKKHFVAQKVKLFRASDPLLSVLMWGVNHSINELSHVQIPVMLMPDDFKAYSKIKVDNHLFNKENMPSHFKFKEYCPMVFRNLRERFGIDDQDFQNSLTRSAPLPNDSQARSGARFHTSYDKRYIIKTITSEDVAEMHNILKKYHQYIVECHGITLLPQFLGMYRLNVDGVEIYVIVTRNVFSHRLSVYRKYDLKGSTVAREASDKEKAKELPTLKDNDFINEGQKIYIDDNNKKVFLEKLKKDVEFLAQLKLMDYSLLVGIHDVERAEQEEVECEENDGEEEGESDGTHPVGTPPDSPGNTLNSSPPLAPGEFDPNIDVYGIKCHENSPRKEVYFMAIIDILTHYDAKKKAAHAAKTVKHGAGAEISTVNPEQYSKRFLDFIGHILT
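Reactions run in 0.038 M HEPES pH 7.4, 0.28 mM EGTA, 0.1% CHAPS and 5% DMSO, with PI5P4Kalpha, substrate, compound and 5 microM ATP final, one hour at room temperature. Readout is ADP-Glo luminescence.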
ADP-Glo interf – qHTS for Inhibitors of PI5P4K: ADP-Glo counter assay | shares compounds with PI5P4K alpha inh | ADP-Glo detection counter-screen, luciferase luminescence, no enzyme | Potency, µM (doses to about 76.9 µM), for inactives: at the highest dose activity change, negative = inhibition, most hits filed as inhibitors | 1,100 tested, under 10 active | AID 743285, 2014
* marks the source's active call; other numbers are inactive results; ? = inconclusive; . = not tested or not shown; [ ] = dose if it differs, or a comment. Unless noted, the call rests on the fitted dose curve; in most records, active means well fitted curve in the direction sought with a large enough effect; inconclusive means small, poorly fitted or top-dose-only effect, or another doubt; inactive means no such curve, though single readings can be large; an effect the other way counts as inactive or inconclusive.

SMILES	BAZ2B inh	HP1b binding inh	JMJD2A Tudor inh	JMJD2E inh	L3MBTL1 block	PI5P4K alpha inh	ADP-Glo interf
CC(=O)Nc1ccc(C(=O)Nc2ccc(S(=O)(=O)N3CCOCC3)cc2)cc1	6.3%	28.5%	2.7%	.	1.9%	2.0	.
COc1cc(Cn2c3ccc(NC(=O)CCc4ccccc4)cc3c(=O)n2C)ccc1F	.	.	.	.	.	-64.0*	-2.4%
COc1ccc(/C=N/Nc2nc(NCc3ccco3)nc(Nc3ccc(OC)cc3)n2)cc1	?	11.0%	-34.9%	?	-23.3%	3.2	.
CC(C)OC(=O)c1c(NS(=O)(=O)c2ccccc2)sc2c1CCCC2	5.4%	-15.0%	?	-24.2%	1.5%	-63.5*	-0.5%
COC(=O)c1c(NC(=O)CN2CCC3(O)CCCCC3C2c2ccc(OC)cc2OC)sc(C)c1C (centres undefined)	-19.6%	?	?	-7.7%	-18.7%	-51.0*	6.7%
Cc1cc(C)c(Nc2nc3ccccc3n3c(C)nnc23)c(C)c1	-0.4%	13.1%	-9.9%	.	.	.	.
CCCNC(=O)N(C)C[C@@H]1Oc2ncc(-c3ccncc3)cc2C(=O)N([C@H](C)CO)C[C@@H]1C	.	.	.	.	.	-56.4*	-3.7%
Nc1nc(N)c2cc(S(=O)(=O)c3cccc(C(F)(F)F)c3)ccc2n1	.	.	.	.	.	-54.1*	-8.5%
CC(=O)c1ccccc1NCC(=O)Nc1ccc(C)cc1	?	34.4%	2.3%	3.5%	-10.0%[11.4 µM]	-6.0	.
O=C(NC1CCCC1)C(c1ccncc1)N(C(=O)c1csnn1)c1ccccc1F (centres undefined)	3.8%	12.0%	-6.7%	.	.	-51.6*	9.7%
Cc1cc(C(O)c2ncc(-c3cccc4ccccc34)[nH]2)ccc1F (centres undefined)	.	.	.	.	.	11.3	.
Cc1ccc(C(=O)CCC(=O)N2CCC(C(N)=O)CC2)s1	9.4%	23.3%	-4.4%	.	-3.7%	-1.3	.
COc1ccc(Cl)cc1NC(=O)c1nn(-c2ccc(C)cc2)c(=O)n(C)c1=O	-1.0%	22.4%[57 µM]	-6.7%	.	.	.	.
COC(=O)c1ccccc1OCCOCCOc1cccc2cccnc12	-31.6%	?	-30.5%[57.1 µM]	5.5%	-17.6%	-8.6	.
COc1ccc(OCC(=O)NCc2nc(-c3ccccc3)no2)cc1	.	-14.6%[57 µM]	-32.8%	.	.	-57.6*	3.3%
O=C(Nc1ccc2c(c1)OCCO2)c1ccccc1F	10.1%	-3.3%	-26.7%[11.4 µM]	7.9%	2.9%	-52.1*	-24.1%
O=C1c2ccccc2C(=O)c2c1ccc1c(=O)n(-c3ccccc3)[nH]c21	-25.8%	-5.8%	-21.2%	5.7%	-6.7%	-11.9	.
O=C(NCc1cccc(F)c1)Nc1nnc([C@H]2C[C@H](O)[C@@H](CO)O2)s1	.	.	.	.	.	-50.4*	-1.3%
COc1ccc(C2C3C=CCC(c4cccc(/C=C/c5ccccc5)c4)C3C(=O)N2Cc2ccccc2)cc1Cl (centres undefined)	.	32.7%	-13.1%	.	.	.	.
Cc1ccccc1-n1c(-c2csc3ccccc23)n[nH]c1=S	-37.7%	10.4%	?	-0.7%	-7.2%	-8.9	.
COc1cccc(C(=O)OCC(=O)Nc2sc3c(c2C(N)=O)CCC3)c1O	50.1µM*	-1.9%	?	.	?	-51.5*	3.5%
Cc1nc(N2CCOCC2)c2c(C(=O)N3CCN(c4cccc(C)c4C)CC3)c(C)oc2n1	1.2%[57.1 µM]	37.0%	-21.4%	.	.	.	.
COc1ccccc1-c1nc(C#N)c(N2CCCCCC2)o1	?	-42.7%	?	?	.	.	.
O=c1c2oc3ccccc3c2n(Cc2ccccc2)c(=O)n1Cc1ccc2c(c1)OCO2	-25.8%	45.4%	-2.6%	.	.	.	.
Cc1ccc(CCNC(=O)c2sc3ncccc3c2-n2cccc2)cc1	-13.3%	10.6%[57 µM]	?	.	.	.	.
SMILES	BAZ2B inh	HP1b binding inh	JMJD2A Tudor inh	JMJD2E inh	L3MBTL1 block	PI5P4K alpha inh	ADP-Glo interf
N#Cc1ccccc1Cn1c(=O)n(-c2ccccc2)c(=O)c2c3c(sc21)CCC3	-2.2%	23.7%	-4.1%	.	.	.	.
Nc1cc(Cl)ccc1N1CCCCC1	-14.1%	11.4%	-9.4%	-13.2%	-5.9%	1.1	.
Cc1ccc2c(c1)N(CC(=O)N1CCCCCC1)C(=O)C(C)O2 (centres undefined)	-8.1%	21.3%	-2.0%	.	.	-73.1*	2.8%
CCCNC(=O)C1(C)CCCN(C(=O)c2cc(C)nn2C(C)(C)C)C1 (centres undefined)	.	.	.	.	.	-71.1*	2.1%
O=C(Nc1ccsc1C(=O)O)c1cccc(C(F)(F)F)c1	-41.5%	36.6%	-25.4%	.	.	-58.4*	1.8%
c1coc(-c2ccc3nncn3c2)c1	.	.	.	.	.	-73.4*	-12.5%
O=C(CSc1nc2c(cnn2-c2cccc(Cl)c2)c(=O)[nH]1)NCC1CCCO1 (centres undefined)	-6.4%	21.1%	-18.2%	.	1.9%	.	-6.0%
Nc1ncccc1C(=O)OCC(=O)N1CCN(S(=O)(=O)c2ccc(Cl)cc2)CC1	0.7%	39.3%	-9.7%	.	2.5%	-2.0	.
Cc1ccc([N+](=O)[O-])cc1S(=O)(=O)Nc1ccc(C(=O)N2CCN(C(=O)c3ccco3)CC2)cc1	?	-12.5%	79.4µM*	.	-3.6%	-52.7*	0.0%
Cc1ccc(Nc2nc(N)nc(CN3CCc4ccccc4C3)n2)cc1	?	1.6%	?	-4.8%	-18.7%	1.9	.
CS(=O)(=O)c1sc2nc(-c3cccs3)cc(-c3ccccc3)c2c1N	?	45.2%	89.1µM*	?	.	-52.5*	-11.2%
O=C1NN=C2CCCCCC12 (centres undefined)	.	.	.	.	.	-5.9	-0.6%
COc1cccc(Nc2nnc(SCC(=O)Nc3sccc3C(N)=O)s2)c1	79.4µM*	16.0%[57 µM]	-25.7%	?	-28.9%	-52.2*	6.5%
CCn1c(=S)[nH]c2scc(-c3cccs3)c2c1=O	-21.2%	27.2%	-33.1%	-2.0%	2.9%	-53.4*	3.5%
CCN(CC(=O)NC(C)(C)C)Cc1cc(=O)n2c(-c3ccccc3)csc2n1	?	-9.1%	-27.2%	.	.	-73.8*	3.1%
